Screens deposited in PubChem BioAssay by ICCB-Longwood Screening Facility, Harvard Medical School.
AID504770 = growth inhibition of E. coli YBA685, primary screen, V. cholerae RctB inhibitors. E. coli YBA685 rctB-dependent plasmid, OD600 growth, 3 h; stronger effect = lower value. actives 0.27% (n = 130,000). z-score (no concentration beside the values); in the data active = z-score below about -2, passing the limit was not always enough
CapD inh = Bacillus anthracis CapD inhibitors, primary screen, biochemical, fluorescence intensity. z-score (concentration not given with the values). actives 0.23% (n = 140,000). CapD gamma-glutamyltranspeptidase (Bacillus anthracis Ames Ancestor). purified CapD enzyme, fluorescence intensity read-out; stronger effect = lower value; in the data active = z-score mostly below about -2.9, no sharp cut-off; inactive = mostly above about -1.9
Starred values were filed as active, the others as inactive; · = no result given. Most compounds without a hit are left out; they make up all but 0.36% or so of the library.

SMILES	AID504770	CapD inh
N#CS/C=C/C(=O)c1ccccc1	-2.7*	-0.725
CN1/C(=C\C=Nc2cccc(C(=O)O)c2)C(C)(C)c2ccccc21	0.95	-0.355
CC(=O)c1c(C)oc2ccc(N(C(=O)c3ccc(C)cc3)S(=O)(=O)c3ccccc3)cc12	·	0.01
COC(=O)C1=C(N)OC(C)=C(C(=O)OC(C)C)C12C(=O)Nc1ccccc12 (centres undefined)	·	0.03
CCOP(=S)(OCC)Oc1cc(-c2ccccc2)on1	0.3	·
CCN1CCCC1CNC(=O)c1cc2c(s1)-c1ccccc1SC2 (centres undefined)	0.35	9.75
CCn1cc(C(=O)O)c(=O)c2cc(F)c(N3CCN(C)CC3)cc21	-6.95*	7.68
COc1cc(OC)c(CN2CCC(NC(=O)OCc3ccc(C#Cc4ccccc4)s3)C2)c(OC)c1 (centres undefined)	·	-0.34
Cc1cc(/C=C2\C(=O)NC(=S)N(c3ccc(Cl)cc3)C2=O)c(C)n1-c1cc(C(=O)O)cc(C(=O)O)c1	·	-6.24*
COc1cc(-c2nnc(SCC(=O)NC(=O)c3ccc(C(C)(C)C)cc3)o2)cc(OC)c1OC	0.35	·
CC(=O)n1c(O)c(N=Nc2ccc([N+](=O)[O-])cc2[N+](=O)[O-])c2cc(Br)ccc21	·	0.15
N#Cc1ccc(OCC(=O)Nc2ccc(-c3cn4ccsc4n3)cc2)cc1	-2.4	·
CC1=NN(c2ccc(Cl)c(C(=O)O)c2)C(=O)/C1=C/c1cn(Cc2ccccc2)c2ccccc12	·	-0.3
C=CCN(CC=C)C(=O)C[n+]1ccc(C(N)=O)cc1	-4*	0
Cc1cccc(/C=N/NC(=O)c2ccccn2)c1O	-2.3*	·
CN(C(=O)COCc1cc(-c2ccco2)on1)C1CCCCC1	0.25	-0.08
O=S(=O)(c1cccs1)c1cccs1	-0.65	-0.08
CCOC(=O)c1c(C)[n+]([O-])c2ccc3c(non3O)c12	-0.05	·
COc1ccc(O)c(CNn2c(-c3cc(OC)c(OC)c(OC)c3)nc3ccccc3c2=O)c1	·	-0.37
Cc1ccc(C)n1-c1ccccc1C(=O)O	1.2	-1
O=C(NCc1ccccc1)N1CCCCC1	0	0.005
O=c1cc(CSc2nnnn2-c2ccccc2)[nH]c2nc3ccccc3n12	-0.7	0.32
C=CCn1cnc2c1c(=O)n(C)c(=O)n2C	-2.5	-0.42
CNc1ccccc1C(=O)OCC(=O)c1ccccc1	-3.25*	-0.13
CCOC(=O)c1c(-c2ccccc2)csc1NC(=O)c1ccccc1C(=O)O	-0.3	0.15
SMILES	AID504770	CapD inh
O=C(Nc1ccc(O)cc1)c1ccc2ccccc2c1	-0.9	0.385
O=C1CC(n2nnnc2-c2ccccc2)C2COC1O2 (centres undefined)	-2	-0.55
Cc1cc(C)c2c(-c3ccccc3)[nH]nc2n1	-0.85	3.69
CCOC(=O)c1cnc2c(C)cc(C)cc2c1Nc1ccccc1C	·	-0.455
CCOC(=O)c1c[nH]c(=S)[nH]1	·	0.14
[N-]=[N+]=c1c(=O)ccc2c(=O)c3ccccc3c(=O)c1=2	-6.35*	-2.44
Cc1ccc(C(=O)N2CCN(c3ncnc4c3cnn4-c3ccccc3)CC2)cc1	-4.2*	·
N#CSC1C=CS(=O)(=O)C1 (centres undefined)	-4.8*	0.715
CN(c1ccc(Cl)cc1)S(=O)(=O)c1ccc2[nH]cc(C(=O)N3CCc4ccccc4C3)c(=O)c2c1	·	2.91
CC(NS(=O)(=O)c1cccc(Cl)c1)C(=O)N(C)C1CCN(C)CC1 (centres undefined)	-5.3*	·
Cc1ccc(C(=O)Nc2cc(C)cc(C)c2)cc1	1.05	1.03
O=C(O)C1CC=CCC1Cc1ccccc1 (centres undefined)	-1.2	·
N#Cc1nccnc1S(=O)(=O)c1cccs1	-7.85*	0.71
N#Cc1ccc(C(=O)CSc2cccc[n+]2[O-])cc1	-0.3	·
COCC(=O)Nc1ccc(-c2cn3cccnc3n2)cc1	-0.05	-0.005
Cc1nn(C)c(Oc2ccccc2)c1CCNC(=O)c1cccc(Cl)c1	·	-0.075
Cc1cc(/C=C2\C(=O)NC(=O)N(c3ccccc3F)C2=O)c(C)n1-c1cc(C(=O)O)cc(C(=O)O)c1	·	-2.53
CCOC(=O)c1sc(N(Cc2ccccc2)C(=O)CSc2n[nH]c(N)n2)nc1C	2	·
O=c1c(=NO)c(=O)c2ccccc12	2.25	-5.38*
N=C1/C(=C\c2ccccc2)C(=O)N=C2SC=NN12	1.25	-1.13
O=c1[nH]c(=S)[nH]c(O)c1N=Nc1ccc(O)cc1	-2.05	-3.94*
Cc1nc(-c2cnccn2)sc1C(=O)N(Cc1ccccc1)Cc1cccs1	-1.15	2.38
CCOC(=O)c1sc(NC(=O)c2cccc(OC)c2)nc1-c1ccccc1	-0.6	0.625
CCn1cc(C(=O)NCC(C)C)c(=O)c2cc(F)c(N3CCN(C(=O)c4ccco4)CC3)cc21	-0.3	·
CCOc1ccc(C(=O)Nc2cc(OC)c(OC)cc2C(=O)OC)cc1	-1.15	4.23
SMILES	AID504770	CapD inh
COc1ccc(CCC(=O)N(C)C)cc1	1.85	-0.41
Cc1ccc(CC(C#N)Sc2nnc(C)n2Cc2ccccc2)cc1 (centres undefined)	0.2	·
O=S1(=O)CCC(n2nnnc2-c2ccccc2)C1 (centres undefined)	-2.75*	0.39
CCCCCCC(=O)Nc1cccc(C(=O)N/N=C/c2ccc(OC)cc2)c1	·	0.79
c1ccc(C2=Nc3ccccc3SC2c2nc3ccccc3[nH]2)cc1 (centres undefined)	1.1	-4.06*
O=C(O)C(C(=O)/C=C/c1ccccc1)=C1SCS1	-1	·
O=C(NCc1ccccc1)N1CCN(C(c2ccc(F)cc2)c2ccc(F)cc2)CC1	-2.85*	-0.955
FC(F)(F)c1cccc(N2CCN(C(=S)Nc3ccc4c(c3)OCO4)CC2)c1	0.95	0.23
O=[N+]([O-])c1ccc(SCCO)c2nonc12	·	-3.98*
CN1/C(=C\C=Nc2ccc(C(=O)O)cc2)C(C)(C)c2ccccc21	0.6	-3.21*
CN1CCc2c(C#N)c(N)n(N)c(=S)c2C1	-0.35	·
O=c1cc(CSc2nnnn2-c2ccccc2)nc(Nc2ccc(F)cc2)[nH]1	-3.35*	-0.34
CCn1cc(C(=O)O)c(=O)c2cnc(N3CCN(C(=S)NC)CC3)nc21	-0.75	2.47
Cc1noc(C)c1S(=O)(=O)N(CCC#N)Cc1ccccc1	-0.7	-0.2
Cc1cc(/C=C2\C(=O)NC(=O)N(c3ccc(Br)cc3)C2=O)c(C)n1-c1cc(C(=O)O)cc(C(=O)O)c1	·	-0.935
CNc1ccccc1C(=O)OCC(=O)c1ccc(F)cc1	-0.5	·
O=C(CCS(=O)(=O)c1cccs1)NC1CCCc2ccccc21 (centres undefined)	1.2	0.305
Cn1c(=O)c2ncnnc2n(C)c1=O	-2.3*	·
O=S(=O)(NC1CCCc2ccccc21)c1cccs1 (centres undefined)	-1.05	-1.68*
O=C(O)c1cccc(N2C(=O)/C(=C\C=C\c3ccco3)SC2=S)c1	0.15	·
COCCN1C(=O)C=CC1=O	-3.55*	0.27
COc1ccc(N(C(=O)c2ccncc2)S(=O)(=O)c2cccs2)cc1	1.05	-8.48*
O=C(NN1S(=O)(=O)c2ccccc2S1(=O)=O)c1nsnc1NCCCl	·	-6.3*
CC(=O)Nc1ccc(NC(=O)c2ccccc2C(=O)O)cc1	·	-0.145
COC(=O)c1cc(N2C(=O)/C(=C/c3ccc(-c4ccc(Br)cc4)o3)C=C2c2ccccc2)ccc1Cl	·	0.53
